Laboratory results taken from PubChem BioAssay (NCI).
Compounds without any hit were thinned out: in the full panel of roughly 83,000, 20% have a hit.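 48-hour exposure, single concentration, 96-well plates; percent growth endpoint where 0 means no net growth. Active: below 10.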 Values without a mark were called inactive. Calls of active or inactive are those of the source.

System: OVCAR-4 ovarian
Assay: NCI-60 one-dose screen, 48 h (100 = growth as untreated, 0 = no growth, -100 = all killed)
Conditions: 10 µM unless noted
Method: Growth inhibition of the OVCAR-4 human tumor cell line is measured as a screen for anti-cancer activity. Cells are grown in 96 well plates and exposed to the test compound for 48 hours. Compounds are tested at a single concentration, which is 10^-5 M for most compounds. The reported endpoint is percent growth (GI% or GIPRCNT), where numbers from 0 - 100% represent growth inhibition, and numbers from -100% - 0 represent cell death. For example, a value of 40 represents 60% growth inhibition. A value of 0 means no net growth occurred over the course of the experiment. A value of -40 indicates 40% of cells at the beginning of the experiment died by the end of the experiment. A value of -100 means all cells are dead at the end of the experiment.
NCI-60 Human Tumor Cell Lines Screen was performed using the standard one-dose NCI protocol, which is described in more detail at https://dtp.cancer.gov/discovery_development/nci-60/default.htm.
Compounds with GIPRCNT values below 10 were considered active. Activity score was based on GIPRCNT using the following formula: […]
Score is 0 for GIPRCNT values of 100 or above, 50 for GIPRCNT values of 0, and 100 for GIPRCNT values of -100.

Row | Structure (SMILES) | growth
1 | CCCCCC[C@@H](O)C/C=C\CCCCCCCC(=O)OCCOC | 98.4%
2 | CN(C)c1ccc(/C=C/c2ccnc3ccccc23)cc1 | 69.6%
3 | COc1ccc(C(OCC2OC(n3ccc(NC(=O)c4ccccc4)nc3=O)C(O)C2O)(c2ccccc2)c2ccccc2)cc1 (stereo not given) | 25.9%
4 | Nc1ccc(C(=O)/C=C/c2ccccc2)cc1 | 105%
5 | O=C1C=CC(=O)N1C1CCCCCCCCCCC1 | 89.5%
6 | CC12CCC(O)CC1=CCC1C2CCC2(C)C3=NN=CC3CC12 (stereo not given) | 107%
7 | CCOC(=O)c1c(C)[nH]c2ccc(O)cc12 | 107%
8 | Oc1ccccc1N=Cc1ccccc1 | 107%
9 | CN(C)CCSC1=Nc2ccc(Cl)cc2C(c2ccccc2Cl)N(C)C1 (stereo not given) | 39.4%
10 | O=[N+]([O-])c1ccc2c(c1)Cc1ccccc1-2 | 97.3%
11 | O=[n+]1c2ccccc2n([O-])c2cc(Cl)ccc21 | 40.3%
12 | CC(=O)Nc1ccc(C(=O)CCl)cc1 | 60.6%
13 | C/C=C/c1cc2c(c(=O)o1)C(=O)[C@@H](O)[C@H](C)O2 | -12.6% (active)
14 | O=C(O)c1cccc2cccc(-c3c4ccc(=O)c(O)c-4oc4c(O)c(O)ccc34)c12 | 97.4%
15 | CC(O)C(O)C(O)C(O)C(O)C(=O)NNc1ccccc1 (stereo not given) | 96.5%
16 | COc1cccc2c1C(=O)c1c(O)c3c(c(O)c1C2=O)C[C@@](O)(C(=O)CO)C[C@@H]3OC1CC(OC(C)=O)C(OC(C)=O)C(C)O1 (stereo not given in full) | -4.7% (active)
17 | O=[N+]([O-])CC(O)c1ccccc1 (stereo not given) | 93.8%
18 | CC(C)(C)c1ccc(O)c(Br)c1 | 101%
19 | C[n+]1ccccc1C[n+]1ccccc1 | 113%
20 | Cc1ccc(Nc2ccc(O)c3c2C(=O)c2c(O)ccc(Nc4ccc(C)cc4)c2C3=O)cc1 | 111%

Row | Structure (SMILES) | growth
21 | O=C(O)c1ccc2c(c1)C(=O)c1ccccc1C2=O | 96.7%
22 | Oc1c(Cl)cc(Cl)cc1C(c1cc(Cl)cc(Cl)c1O)C(Cl)(Cl)Cl | 20.4%
23 | CCC1CCCCN1C(=S)N/N=C(\C)c1ccccn1 (stereo not given) | -50.2% (active)
24 | O=C(NOC(=O)c1ccccc1)c1ccccc1 | 105%
25 | O/N=C1\c2ccccc2-c2ccc(F)cc21 | 85.8%
26 | COc1ccc2c(c1OC)OCC(CN(C)C)C2=O (stereo not given) | -50.8% (active)
27 | N#C/C(=N\Nc1ccc(Cl)cc1)C(=O)C1CC1 | 31.2%
28 | CC(C)N=C(N)/N=C(\N)Nc1ccc2ccc3ccccc3c2c1 | -56.9% (active)
29 | Nc1ccc(-c2ccc(N)c(S(=O)(=O)O)c2)cc1S(=O)(=O)O | 108%
30 | CCc1cccc(CC)c1N1C(=O)C=CC1=O | 111%
31 | COC(=O)c1cc([N+](=O)[O-])cc([N+](=O)[O-])c1Cl | 61%
32 | OC(c1cc(-c2ccc(Cl)cc2)nc2c(Cl)cccc12)C1CCCCN1 (stereo not given) | -85.6% (active)
33 | NNc1cccc([N+](=O)[O-])c1 | 107%
34 | CCCCCCCCCCCCCCCCSC(=NCC)NCC | 2% (active)
35 | CCCCCCCCCCCC(=O)OC(C)C(=O)NCCCC (stereo not given) | 108%
36 | COC(=O)c1ccc(=O)c2nc3/c(=C/O)c(O)cc(=O)c3[nH]c12 | 47.4%
37 | O=C1C=CC(=O)N1c1cc(Cl)c(Cl)cc1Cl | 98.8%
38 | CCCCCCCCCCCCCCCCCC1=NCCCN1CCO | 112%
39 | c1csc(-c2[nH]nc3c2CCc2ccccc2-3)c1 | 48.5%
40 | CCCCCCCCCCCC[N+]1(CCCCCCCCCCCC)CCCC(C)C1 (stereo not given) | -86.3% (active)
